Measured values reported in ChEMBL document CHEMBL3988442, “University of Dundee, Small-Polar-MMV Screening Library” (2021).
Among all 48,000 compounds or so, about 13,000 (27%) showed an effect of 50% or more. The list shows a part of the results.

system: Wolbachia pipientis; assay: Anti-Wolbachia Cell-Based Screen; assay type: functional; design: scale not given: in the data most compounds retested in dose-response had high values; conditions: 5 µM

First: CNC(=O)c1cccc(CCNC2CCSc3ccccc32)c1 (configuration not stated)
Second: O=C(Nc1ccccc1Oc1cccc(F)c1)C1CCS(=O)(=O)C1 (configuration not stated)
The “Percent Effect” value of the first is lower: -5.556% for the first, 17.61% for the second.

Compared with CC(=O)Nc1ccc(C(=O)Nc2cnc3n2CCCC3)c(C)c1, Cc1nccn1-c1cc(CNC(=O)CCC2CCCO2)ccn1 (configuration not stated) is higher in “Percent Effect” value: -9.74% for the first, 10.65% for the second.

Going from Cn1ccc(CNC(=O)N2CCC(C3(C)OCCO3)CC2)c1 to NC(=O)NCC(=O)N1CCCC(c2nccn2Cc2ccncc2)C1 (configuration not stated), the “Percent Effect” value falls from 7.37% to -11.58%.

Compared with c1cnn(C2CN(Cc3noc(C4CC4)n3)C2)c1, Cn1cccc1CN1CCc2ncnc(-c3cccnc3)c2CC1 is higher in “Percent Effect” value: 20.24% for the first, 88.44% for the second.

First: COC(=O)[C@H]1C[C@@H](O)CCN1S(=O)(=O)c1cc(Cl)ccc1OC
Second: COc1cccc(C(=O)NS(=O)(=O)c2cccc(C#N)c2)c1OC
The “Percent Effect” value of the first is lower: -10.78% for the first, -1.089% for the second.

First: COc1ccccc1C(=O)NS(=O)(=O)c1cccc(C#N)c1
Second: COC(=O)c1cccc(S(=O)(=O)NC(=O)c2cccc(OC)c2OC)c1
The “Percent Effect” value of the first is higher: 106.4% for the first, 4.901% for the second.

Going from CN1CCN(CCn2cnc3c(F)cccc3c2=O)CC1 to CSc1nc2ncc3c(=O)n(CCN4CCCCC4)ccc3n2n1, the “Percent Effect” value rises from 0.6334% to 124.9%.

Going from COCCn1ccc2c(cnc3nc(SC)nn32)c1=O to COCCn1cncc1Cn1cccc(C(F)(F)F)c1=O, the “Percent Effect” value falls from 167% to -5.803%.

Going from COc1nc2ccn(CCc3cnccn3)c(=O)c2cc1C#N to CS(=O)(=O)Cc1nc(CCc2ccccc2)nn1-c1ccccn1, the “Percent Effect” value falls from -4.634% to -12.46%.

Compared with CC(Cn1cncn1)NC(=O)Nc1ccc(F)cc1OCC1CC1 (configuration not stated), COc1ncnc2c1CCN(Cc1cccs1)CC2.O=C(O)C(F)(F)F is lower in “Percent Effect” value: 4.941% for the first, -7.322% for the second.

Compared with O=C(C1CCOC1)N1CCc2ncnc(-c3cccnc3)c2CC1 (configuration not stated), c1ccc(CN2CCc3ncnc(-c4cncnc4)c3CC2)nc1 is lower in “Percent Effect” value: 8.249% for the first, -4.171% for the second.

First: Cc1ccc(CN2CCc3ncnc(-c4cccnc4)c3CC2)o1.O=C(O)C(F)(F)F.O=C(O)C(F)(F)F
Second: CCc1ccc(CN2CCc3ncnc(-c4cccnc4)c3CC2)o1.O=C(O)C(F)(F)F.O=C(O)C(F)(F)F
The “Percent Effect” value of the first is lower: -3.02% for the first, 106.1% for the second.

Going from O=C(O)C(F)(F)F.O=C(O)C(F)(F)F.c1cncc(-c2ncnc3c2CCN(Cc2ccsc2)CC3)c1 to O=C(O)C(F)(F)F.O=C(O)C(F)(F)F.c1cncc(-c2ncnc3c2CCN(Cc2cccs2)CC3)c1, the “Percent Effect” value falls from 91.57% to 89.28%.

With O=C(O)C(F)(F)F.O=C(O)C(F)(F)F.c1ccc(CN2CCc3ncnc(-c4cccnc4)c3CC2)nc1 the “Percent Effect” value was 17.47%.
